Where a name gives a salt, the structure may show the parent alone. ± gives the standard deviation of the averaged measurements.

The subject of the first test is DLD1. The experiment in a line: TCF/Wnt firefly luciferase reporter signal relative to plate median (fraction of plate median); higher = higher Wnt reporter signal. The note with it: 10 µM; treatment time 24 h; reporter: 7TFP. Summed up:
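Each value averages two independent replicates in which the well signal was normalised to the plate median (webcellHTS2, additive, without log transformation). The signal was firefly luciferase or CellTiterGlo luminescence, read on parallel plates with a Tecan F500. The cells were colorectal cancer lines with stable lentiviral TCF/Wnt firefly luciferase reporters in 384-well plates, dosed 24 h after seeding with kinase inhibitor library compounds at a final 10 µM for 24 h.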
On to `O=C(NOC[C@H](O)CO)c1ccc(F)c(F)c1Nc1ccc(I)cc1F`, for which the “TCF/Wnt firefly luciferase reporter signal” value came to 1.62 ± 0.17.
On the same count and under the same terms, next, `Cc1cnc(Nc2ccc(N3CCN(C)CC3)cc2)nc1Nc1cccc(S(=O)(=O)NC(C)(C)C)c1`: 1.37 ± 0.2.
The same measure, in the same setting: the figure for `N#CCNC(=O)c1ccc(-c2ccnc(Nc3ccc(N4CCOCC4)cc3)n2)cc1` is 1.32 ± 0.26; for `COc1ccc2c(OCc3nnc4ccc(-c5ccccc5)nn34)ccnc2c1` it is 1.29 ± 0.028; for `Oc1cc(O)cc(/C=C/c2ccc(O)c(O)c2)c1` [Piceatannol] it is 1.44 ± 0.15.
Same read-out and setting: the figure for `CN1CC[C@H](c2c(O)cc(O)c3c(=O)cc(-c4ccccc4Cl)oc23)[C@H](O)C1` [Flavopiridol hydrochloride] is 0.393 ± 0.14; for `CO[C@H]1C[C@@H]2CC[C@@H](C)[C@@](O)(O2)C(=O)C(=O)N2CCCC[C@H]2C(=O)O[C@H]([C@H](C)C[C@@H]2CC[C@@H](O)[C@H](OC)C2)CC(=O)[C@H](C)/C=C(\C)[C@@H](O)[C@@H](OC)C(=O)[C@H](C)C[C@H](C)/C=C/C=C/C=C/1C` [Rapamycin (Sirolimus)] it is 1.07 ± 0.071; for `CC(=O)Nc1nc(C)c(-c2ccc(Cl)c(S(=O)(=O)NCCO)c2)s1` it is 0.9 ± 0.037.
In the case of `O=C1NC(=O)[C@@H](c2cn3c4c(cccc24)CCC3)[C@@H]1c1c[nH]c2ccccc12` [ARQ 197 (Tivantinib)], the “TCF/Wnt firefly luciferase reporter signal” value worked out at 0.632 ± 0.25.
Same read-out and setting: next, `CCC(=O)N1CCN(c2ccc(-n3c(=O)ccc4cnc5ccc(-c6cnc7ccccc7c6)cc5c43)cc2C(F)(F)F)CC1` [Torin 1]: 0.252 ± 0.044; `O=C1NC(=O)/C(=C\c2ccc3nccnc3c2)S1`: 1.38 ± 0.05.
Still for that read-out and setting: next, `O=C1NC(=O)C(c2ccccc2[N+](=O)[O-])=C1Nc1ccc(O)c(Cl)c1`: 1.63 ± 0.24.
Still for that read-out and setting: the figure for `CCn1c(-c2nonc2N)nc2c(C#CC(C)(C)O)ncc(OC[C@H]3CCCNC3)c21` is 1.05 ± 0.55; for `O=C1NCCc2[nH]c(-c3ccncc3)cc21` it is 0.612 ± 0.054; for `Cc1ccc(NC(=O)c2ccc(CN3CCN(C)CC3)cc2)cc1Nc1nccc(-c2cccnc2)n1` [Imatinib Mesylate] it is 2.07 ± 0.14.
As for `Cc1[nH]c(/C=C2\C(=O)Nc3ccccc32)c(C)c1CCC(=O)O`, the “TCF/Wnt firefly luciferase reporter signal” value is 1.93 ± 0.38.
On the same count and under the same terms, next, `CC(=O)Nc1cccc(-n2c(=O)n(C3CC3)c(=O)c3c(Nc4ccc(I)cc4F)n(C)c(=O)c(C)c32)c1`: 1.09 ± 0.52; `COc1cc2c(Oc3ccc(NC(=O)C4(C(=O)Nc5ccc(F)cc5)CC4)cc3F)ccnc2cc1OCCCN1CCOCC1`: 0.794 ± 0.15.
As for `O=C(NC1CCNCC1)c1n[nH]cc1NC(=O)c1c(Cl)cccc1Cl`, the “TCF/Wnt firefly luciferase reporter signal” value was found to be 0.517 ± 0.1.
Still for that read-out and setting: next, `C#Cc1cccc(Nc2ncnc3cc(OCCOC)c(OCCO)cc23)c1` [OSI-420 (Desmethyl Erlotinib)]: 0.826 ± 0.023.
Same read-out and setting: next, `CN(C)CCOc1ccc(-c2nc(-c3ccncc3)c(-c3ccc4c(c3)CC/C4=N\O)[nH]2)cc1`: 1.3 ± 0.092; `NC(=O)Nc1sc(-c2ccc(F)cc2)cc1C(N)=O`: 0.669 ± 0.03; `COc1cc2c(Oc3ccc4[nH]c(C)cc4c3F)ncnc2cc1OCCCN1CCCC1` [Cediranib (AZD2171)]: 0.968 ± 0.51.
Still for that read-out and setting: the figure for `C=CC(=O)Nc1cccc(Sc2nc(Nc3ccc(N4CCN(C)CC4)cc3)ncc2Cl)c1` is 1.79 ± 0.25; for `COc1cc(Nc2ncc(F)c(Nc3ccc4c(n3)NC(=O)C(C)(C)O4)n2)cc(OC)c1OC` [R406(free base)] it is 1.26 ± 0.028.
On to `O=C(Nc1cc(C(F)(F)F)cc(C(F)(F)F)c1)c1cc(Cl)ccc1O`, for which the “TCF/Wnt firefly luciferase reporter signal” value amounted to 0.473 ± 0.11.
The same measure, in the same setting: next, `Cc1cc(C(=O)NOCCO)c(Nc2ccc(I)cc2F)n(C)c1=O`: 1.635 ± 0.0071; `O=C(NC[C@H](O)CO)c1ccncc1Nc1ccc(I)cc1F`: 1.71 ± 0.46; `CNC(=O)c1ccccc1Nc1nc(Nc2ccc(N3CCOCC3)cc2OC)ncc1Cl`: 0.638 ± 0.0099.
As for `CC(C)(C)c1cnc(CSc2cnc(NC(=O)C3CCNCC3)s2)o1`, the “TCF/Wnt firefly luciferase reporter signal” value turned out to be 0.462 ± 0.047.
The same measure, in the same setting: next, `COc1ccc(S(=O)(=O)N(C(C)=O)c2ccccc2/C=C/c2cc[n+]([O-])cc2)cc1`: 0.725 ± 0.03; `Cn1cc(C2=C(c3ccc(Cl)cc3Cl)C(=O)NC2=O)c2ccccc21`: 1.4 ± 0.057.
Still for that read-out and setting: the figure for `Cn1cnc2c(F)c(Nc3ccc(Br)cc3Cl)c(C(=O)NOCCO)cc21` [AZD6244 (Selumetinib)] is 1.45 ± 0.021; for `O=c1cc(N2CCOCC2)oc2c(-c3ccccc3)cccc12` it is 1.11 ± 0.078; for `O=C(O)c1ccc(Nc2ncc3c(n2)-c2ccc(Cl)cc2C(c2c(F)cccc2F)=NC3)cc1` it is 1.1 ± 0.19.
Regarding `Nc1ccc(-c2ccc3ncc4ccc(=O)n(-c5cccc(C(F)(F)F)c5)c4c3c2)cn1` [Torin 2], the “TCF/Wnt firefly luciferase reporter signal” value was found to be 0.355 ± 0.027.
Still for that read-out and setting: next, `CCn1nnc2c(N3CCOCC3)nc(-c3ccc(NC(=O)Nc4ccc(C(=O)N5CCN(C)CC5)cc4)cc3)nc21`: 0.633 ± 0.025; `N#C/C(=C\c1ccc(O)c(O)c1)C(=O)NCc1ccccc1`: 0.656 ± 0.15; `COc1cc2ncnc(Nc3cccc(Br)c3)c2cc1OC`: 0.631 ± 0.37.

The same test, now with this note: 10 µM; treatment time 24 h; reporter: TCF4/Wnt.
Consider `O=C(NOC[C@H](O)CO)c1ccc(F)c(F)c1Nc1ccc(I)cc1F`, for which the “TCF/Wnt firefly luciferase reporter signal” value worked out at 1.28 ± 0.26.
Same read-out and setting: the figure for `Cc1cnc(Nc2ccc(N3CCN(C)CC3)cc2)nc1Nc1cccc(S(=O)(=O)NC(C)(C)C)c1` is 2.17 ± 0.035; for `N#CCNC(=O)c1ccc(-c2ccnc(Nc3ccc(N4CCOCC4)cc3)n2)cc1` it is 1.16 ± 0.13.
Still for that read-out and setting: next, `COc1ccc2c(OCc3nnc4ccc(-c5ccccc5)nn34)ccnc2c1`: 1.27 ± 0.028.
Still for that read-out and setting: the figure for `Oc1cc(O)cc(/C=C/c2ccc(O)c(O)c2)c1` [Piceatannol] is 1.66 ± 0.37.
For the compound `CN1CC[C@H](c2c(O)cc(O)c3c(=O)cc(-c4ccccc4Cl)oc23)[C@H](O)C1` [Flavopiridol hydrochloride], the “TCF/Wnt firefly luciferase reporter signal” value turned out to be 0.227 ± 0.069.
On the same count and under the same terms, next, `CO[C@H]1C[C@@H]2CC[C@@H](C)[C@@](O)(O2)C(=O)C(=O)N2CCCC[C@H]2C(=O)O[C@H]([C@H](C)C[C@@H]2CC[C@@H](O)[C@H](OC)C2)CC(=O)[C@H](C)/C=C(\C)[C@@H](O)[C@@H](OC)C(=O)[C@H](C)C[C@H](C)/C=C/C=C/C=C/1C` [Rapamycin (Sirolimus)]: 1.09 ± 0.26.
On to `CC(=O)Nc1nc(C)c(-c2ccc(Cl)c(S(=O)(=O)NCCO)c2)s1`, for which the “TCF/Wnt firefly luciferase reporter signal” value is 1 ± 0.08.
On the same count and under the same terms, the figure for `O=C1NC(=O)[C@@H](c2cn3c4c(cccc24)CCC3)[C@@H]1c1c[nH]c2ccccc12` [ARQ 197 (Tivantinib)] is 0.788 ± 0.31.
Same read-out and setting: next, `CCC(=O)N1CCN(c2ccc(-n3c(=O)ccc4cnc5ccc(-c6cnc7ccccc7c6)cc5c43)cc2C(F)(F)F)CC1` [Torin 1]: 0.311 ± 0.049; `O=C1NC(=O)/C(=C\c2ccc3nccnc3c2)S1`: 1.48 ± 0.021.
The same measure, in the same setting: next, `O=C1NC(=O)C(c2ccccc2[N+](=O)[O-])=C1Nc1ccc(O)c(Cl)c1`: 1.85 ± 0.45.
With `CCn1c(-c2nonc2N)nc2c(C#CC(C)(C)O)ncc(OC[C@H]3CCCNC3)c21`, the “TCF/Wnt firefly luciferase reporter signal” value came to 1.22 ± 0.26.
Still for that read-out and setting: the figure for `O=C1NCCc2[nH]c(-c3ccncc3)cc21` is 0.44 ± 0.11; for `Cc1ccc(NC(=O)c2ccc(CN3CCN(C)CC3)cc2)cc1Nc1nccc(-c2cccnc2)n1` [Imatinib Mesylate] it is 1.51 ± 0.4; for `Cc1[nH]c(/C=C2\C(=O)Nc3ccccc32)c(C)c1CCC(=O)O` it is 1.26 ± 0.41.
As for `CC(=O)Nc1cccc(-n2c(=O)n(C3CC3)c(=O)c3c(Nc4ccc(I)cc4F)n(C)c(=O)c(C)c32)c1`, the “TCF/Wnt firefly luciferase reporter signal” value was determined as 1.39 ± 0.54.
Same read-out and setting: next, `COc1cc2c(Oc3ccc(NC(=O)C4(C(=O)Nc5ccc(F)cc5)CC4)cc3F)ccnc2cc1OCCCN1CCOCC1`: 0.568 ± 0.054.
With `O=C(NC1CCNCC1)c1n[nH]cc1NC(=O)c1c(Cl)cccc1Cl`, the “TCF/Wnt firefly luciferase reporter signal” value is 0.797 ± 0.67.
On the same count and under the same terms, the figure for `C#Cc1cccc(Nc2ncnc3cc(OCCOC)c(OCCO)cc23)c1` [OSI-420 (Desmethyl Erlotinib)] is 0.927 ± 0.12.
Still for that read-out and setting: the figure for `CN(C)CCOc1ccc(-c2nc(-c3ccncc3)c(-c3ccc4c(c3)CC/C4=N\O)[nH]2)cc1` is 1.28 ± 0.042; for `NC(=O)Nc1sc(-c2ccc(F)cc2)cc1C(N)=O` it is 1.16 ± 0.18.
The same measure, in the same setting: the figure for `COc1cc2c(Oc3ccc4[nH]c(C)cc4c3F)ncnc2cc1OCCCN1CCCC1` [Cediranib (AZD2171)] is 0.801 ± 0.32; for `C=CC(=O)Nc1cccc(Sc2nc(Nc3ccc(N4CCN(C)CC4)cc3)ncc2Cl)c1` it is 1.15 ± 0.22; for `COc1cc(Nc2ncc(F)c(Nc3ccc4c(n3)NC(=O)C(C)(C)O4)n2)cc(OC)c1OC` [R406(free base)] it is 1.16 ± 0.13.
On to `O=C(Nc1cc(C(F)(F)F)cc(C(F)(F)F)c1)c1cc(Cl)ccc1O`, for which the “TCF/Wnt firefly luciferase reporter signal” value stood at 1.47 ± 0.67.
Still for that read-out and setting: next, `Cc1cc(C(=O)NOCCO)c(Nc2ccc(I)cc2F)n(C)c1=O`: 1.58 ± 0.25.
The same measure, in the same setting: the figure for `O=C(NC[C@H](O)CO)c1ccncc1Nc1ccc(I)cc1F` is 1.73 ± 0.54.
As for `CNC(=O)c1ccccc1Nc1nc(Nc2ccc(N3CCOCC3)cc2OC)ncc1Cl`, the “TCF/Wnt firefly luciferase reporter signal” value amounted to 0.823 ± 0.17.
`CC(C)(C)c1cnc(CSc2cnc(NC(=O)C3CCNCC3)s2)o1`: the “TCF/Wnt firefly luciferase reporter signal” value amounted to 1.06 ± 0.92.
On the same count and under the same terms, the figure for `COc1ccc(S(=O)(=O)N(C(C)=O)c2ccccc2/C=C/c2cc[n+]([O-])cc2)cc1` is 1 ± 0.14.
The same measure, in the same setting: the figure for `Cn1cc(C2=C(c3ccc(Cl)cc3Cl)C(=O)NC2=O)c2ccccc21` is 1.35 ± 0.43.
On to `Cn1cnc2c(F)c(Nc3ccc(Br)cc3Cl)c(C(=O)NOCCO)cc21` [AZD6244 (Selumetinib)], for which the “TCF/Wnt firefly luciferase reporter signal” value came to 1.42 ± 0.16.
Still for that read-out and setting: next, `O=c1cc(N2CCOCC2)oc2c(-c3ccccc3)cccc12`: 1.15 ± 0.21; `O=C(O)c1ccc(Nc2ncc3c(n2)-c2ccc(Cl)cc2C(c2c(F)cccc2F)=NC3)cc1`: 1.11 ± 0.042.
For `Nc1ccc(-c2ccc3ncc4ccc(=O)n(-c5cccc(C(F)(F)F)c5)c4c3c2)cn1` [Torin 2], the “TCF/Wnt firefly luciferase reporter signal” value came to 0.523 ± 0.032.
On the same count and under the same terms, next, `CCn1nnc2c(N3CCOCC3)nc(-c3ccc(NC(=O)Nc4ccc(C(=O)N5CCN(C)CC5)cc4)cc3)nc21`: 1.19 ± 0.042; `N#C/C(=C\c1ccc(O)c(O)c1)C(=O)NCc1ccccc1`: 1.2 ± 0.13; `COc1cc2ncnc(Nc3cccc(Br)c3)c2cc1OC`: 0.58 ± 0.13.

Source of the values: the supplement of paper PMC6522484.
